Results: PubChem BioAssay (NCI)
Compounds without any hit were thinned out: in the full panel of roughly 79,000, 15% have a hit. Active and inactive are the calls of the source. No stated cut-off is given here; in the data, active means growth inhibition above about 70%; inactive means the rest.

Legend:
[1] = NCI Yeast Anticancer Drug Screen. Data for the mlh1 strain (AID 171);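 further: 0% = growth of vehicle-treated control cultures of the same strain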; conditions: S. cerevisiae mlh1 strain growth inhibition, stronger effect = higher value
How it was run: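 Inhibition values reflect reduced yeast growth in the presence of compound, referenced to vehicle controls, using a strain chosen for its alteration in DNA repair or cell cycle control.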

[2] = NCI Yeast Anticancer Drug Screen. Data for the sgs1 strain (AID 173);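 further: 0% = growth of vehicle-only control cultures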; conditions: S. cerevisiae sgs1 mutant, stronger effect = higher value
How it was run: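 Vehicle-treated cultures served as reference for growth inhibition of a yeast strain altered in DNA damage repair or cell cycle control after compound exposure.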

[3] = NCI Yeast Anticancer Drug Screen. Data for the mlh1 rad18 strain (AID 175); conditions: S. cerevisiae mlh1 rad18 strain growth inhibition, stronger effect = higher value
How it was run: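 Inhibition values reflect reduced growth of mutant yeast versus vehicle-treated controls following compound exposure; the mutations affect DNA damage repair.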

[4] = NCI Yeast Anticancer Drug Screen. Data for the rad18 strain (AID 177); conditions: S. cerevisiae rad18 mutant growth inhibition, stronger effect = higher value
How it was run: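 Steps: expose repair-mutant yeast to compound; measure growth; express as inhibition relative to vehicle control.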

[5] = NCI Yeast Anticancer Drug Screen. Data for the wt1 strain (AID 149);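 further: 0% = growth of vehicle-treated wt1 cultures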; conditions: S. cerevisiae wt1 strain (SPY 50644) growth inhibition, stronger effect = higher value
How it was run: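 Readout: yeast growth inhibition, normalised to vehicle controls, in the wt1 strain exposed to test compounds.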

[6] = NCI Yeast Anticancer Drug Screen. Data for the rad50EPP+ strain (AID 151);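 further: 0% = growth of vehicle-treated control cultures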; conditions: S. cerevisiae rad50 mutant strain, stronger effect = higher value
How it was run: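 Genetically defined yeast (rad50EPP+, DNA damage repair alteration) is grown with compound, and inhibition of growth is expressed relative to vehicle-treated controls.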

[7] = NCI Yeast Anticancer Drug Screen. Data for the mgt1 strain (AID 153); conditions: S. cerevisiae mgt1 mutant growth inhibition, stronger effect = higher value
How it was run: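 In the mgt1 strain, test compounds were added and growth inhibition was determined relative to vehicle-treated controls.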

[8] = NCI Yeast Anticancer Drug Screen. Data for the rad50 strain (AID 155);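 further: 0% = growth of vehicle-only cultures of the same strain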; conditions: S. cerevisiae rad50 strain growth inhibition, stronger effect = higher value
How it was run: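 Compounds were tested on a yeast strain with an engineered DNA damage repair alteration; the reported value is growth inhibition normalised to vehicle treatment.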

[9] = NCI Yeast Anticancer Drug Screen. Data for the mec2-1 strain (AID 157); conditions: S. cerevisiae mec2-1 strain, stronger effect = higher value
How it was run: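 Each compound was tested on mec2-1 yeast, a strain altered in DNA damage repair or cell cycle control. Growth inhibition is reported relative to vehicle.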

[10] = NCI Yeast Anticancer Drug Screen. Data for the rad14 strain (AID 159);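 further: 0% = growth of vehicle-treated control cultures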; conditions: S. cerevisiae rad14 strain growth inhibition, stronger effect = higher value
How it was run: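 Compound-treated yeast with a defined DNA-repair lesion; growth inhibition normalised to vehicle-treated cultures.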

[11] = NCI Yeast Anticancer Drug Screen. Data for the sgs1 mgt1 strain (AID 161);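 further: 0% = growth of cultures given vehicle only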; conditions: S. cerevisiae sgs1 mgt1 strain, stronger effect = higher value
How it was run: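 Inhibition of yeast growth, normalised to vehicle-treated controls, is reported for a strain bearing genetic alterations in DNA damage repair.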

[12] = NCI Yeast Anticancer Drug Screen. Data for the CLN2oe strain (AID 163);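 further: 0% = growth of vehicle-only control cultures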; conditions: S. cerevisiae CLN2oe strain, stronger effect = higher value
How it was run: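 First, the altered yeast strain was treated with each compound; second, its growth was measured; finally, inhibition was derived by comparison with vehicle controls.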

[13] = NCI Yeast Anticancer Drug Screen. Data for the cln2 rad14 strain (AID 165);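 further: 0% = growth equal to vehicle treated cultures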; conditions: S. cerevisiae cln2 rad14 strain, stronger effect = higher value
How it was run: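 Test compounds were added to cln2 rad14 yeast cultures; inhibition of growth was then determined by comparison with vehicle treatment.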

[14] = NCI Yeast Anticancer Drug Screen. Data for the bub3 strain (AID 167); conditions: S. cerevisiae bub3 mutant strain, stronger effect = higher value
How it was run: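 Growth of a checkpoint-deficient yeast mutant is measured after compound exposure. Values represent inhibition relative to vehicle.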

[15] = NCI Yeast Anticancer Drug Screen. Data for the wt2 strain (AID 169);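 further: 0% = growth of vehicle-treated yeast cultures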; conditions: S. cerevisiae wt2 strain growth inhibition, stronger effect = higher value
How it was run: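 The panel's yeast strains carry defined changes in DNA repair or cell cycle genes. Each strain is grown with compound, and growth loss is scored relative to vehicle.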

[16] = at 5.0 µM (retest, dose inferred, filed as 0.5)
[17] = at 50.0 µM (retest, dose inferred, filed as 5.0)

Measured: growth inhibition

COc1ccc(/C=C2\S/C(=N/Nc3nc(-c4ccccc4)cs3)NC2=O)cc1OC
inactive: [1]; at 1.2 µM 13% | [2]; at 1.2 µM 32% | [3]; [16] 12% | [4]; at 1.2 µM 35%
active: [1]; at 3.7 µM 75% | [1]; at 11.0 µM 96% | [1]; at 33.0 µM 94% | [1]; at 100.0 µM 88% | [2]; at 3.7 µM 73% | [2]; at 11.0 µM 88% | [2]; at 33.0 µM 95% | [2]; at 100.0 µM 92% | [3]; [17] 97% | [3]; at 50.0 µM 98.5% | [4]; at 3.7 µM 83% | [4]; at 11.0 µM 97% | [4]; at 33.0 µM 96% | [4]; at 100.0 µM 90%

CCOC(=O)C(NC(=O)c1ccccc1)[CH](c1ccccc1)[Sn]([c]1ccccc1)([c]1ccccc1)[c]1ccccc1 (stereo unspecified)
inactive: [5]; at 1.2 µM -81% | [5]; at 3.7 µM 0% | [5]; at 11.0 µM 0% | [5]; at 33.0 µM 11% | [6]; at 1.2 µM -2% | [6]; at 3.7 µM 2% | [6]; at 11.0 µM 3% | [6]; at 33.0 µM 3% | [6]; at 100.0 µM -6% | [7]; at 1.2 µM -1% | [7]; at 3.7 µM 2% | [7]; at 11.0 µM 2% | [7]; at 33.0 µM 17% | [8]; at 1.2 µM 0% | [8]; at 3.7 µM 3% | [8]; [16] -4% | [8]; at 11.0 µM 4% | [8]; at 33.0 µM 21% | [9]; at 1.2 µM 0% | [9]; at 3.7 µM 1% | [9]; [16] -3% | [9]; at 11.0 µM 1% | [9]; at 33.0 µM 17% | [9]; [17] 40% | [10]; at 1.2 µM 2% | [10]; at 3.7 µM 2% | [10]; at 11.0 µM 4% | [10]; at 33.0 µM 17% | [11]; [16] -4% | [11]; [17] 36% | [12]; at 1.2 µM -5% | [12]; at 3.7 µM -11% | [12]; at 11.0 µM -15% | [12]; at 33.0 µM -6% | [13]; [16] -7% | [13]; [17] 19% | [14]; at 1.2 µM -7% | [14]; at 3.7 µM -4% | [14]; [16] -11% | [14]; at 11.0 µM -6% | [14]; at 33.0 µM 10% | [14]; [17] 59% | [15]; at 1.2 µM -3% | [15]; at 3.7 µM -2% | [15]; at 11.0 µM -1% | [15]; at 33.0 µM 35% | [1]; at 1.2 µM 0% | [1]; at 3.7 µM 0% | [1]; at 11.0 µM 0% | [1]; at 33.0 µM 17% | [2]; at 1.2 µM 1% | [2]; at 3.7 µM 4% | [2]; at 11.0 µM 4% | [2]; at 33.0 µM 34% | [3]; [16] -5% | [4]; at 1.2 µM -1% | [4]; at 3.7 µM 5% | [4]; at 11.0 µM 0% | [4]; at 33.0 µM 45%
active: [5]; at 100.0 µM 93% | [7]; at 100.0 µM 95% | [8]; [17] 73% | [8]; at 50.0 µM 95.7% | [8]; at 100.0 µM 92% | [9]; at 50.0 µM 97.8% | [9]; at 100.0 µM 95% | [10]; at 100.0 µM 95% | [11]; at 50.0 µM 97.3% | [12]; at 100.0 µM 95% | [13]; at 50.0 µM 93.7% | [14]; at 50.0 µM 98.7% | [14]; at 100.0 µM 94% | [15]; at 100.0 µM 96% | [1]; at 100.0 µM 96% | [2]; at 100.0 µM 94% | [3]; [17] 79% | [3]; at 50.0 µM 98% | [4]; at 100.0 µM 94%
